Source: PubChem BioAssay
Sa RN4220 lethal: S. aureus RN4220 growth inhibition; 330,000 tested, 0.33% active; OD600, 16 h; inhibition, % (concentration not given with the values); AID 1259311; in the data active = inhibition above about 85%
Sa ugtP lethal: compounds lethal to S. aureus RN4220 ugtP deletion mutant; OD600 growth, 16 h; 330,000 tested, 0.54% active; growth inhibition, % (no concentration beside the values); in the data active = growth inhibition above about 68%
PrPC surface inh: reduces human prion protein on the cell surface. P04156. cell surface PrPC, TR-FRET read-out. inhibition, % at 13.8 µM. 370,000 tested, 0.43% active; in the data active = inhibition above about 24%
PfHsp40 rescue: compounds rescuing yeast from Plasmodium falciparum HSP40 toxicity; S. cerevisiae expressing PfHsp40, growth rescue, ATP luminescence; growth rescue, % at 12.5 µM; 340,000 tested, 0.68% active; in the data active = growth rescue above about 28%, passing the limit was not always enough;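 also: yeast W303a lacking pdr1 and pdr3 grown in galactose medium; growth measured after three days at 30 °C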
DUSP3 inh: DUSP3 (human) phosphatase inhibition; 290,000 tested, 0.52% active; AID 1654; recombinant VHR phosphatase, pNPP absorbance; P51452; inhibition, % at 13.3 µM; in the data active = inhibition above about 50%
PrPC confirm: cell surface PrPC inhibition, TR-FRET confirmation | shares compounds with PrPC surface inh | inhibition, % at 13.8 µM | cell surface PrPC level | 1,500 tested, 65% active | AID 743200; in the data active = inhibition above about 25%
LD9 tox: kills or reduces viability of LD9 cells in PrPc counter-screen; shares compounds with PrPC surface inh; 1,500 tested, 29% active; LD9 cells cytotoxicity, luminescence viability; inhibition, % at 13.8 µM; AID 743201; in the data active = inhibition above about 9.5%
Hits are given with their value; n = inactive; x = no result given; ! = repeats disagree. This is a sample that favours compounds with a hit; in the whole collection about 1.8% have one here.

SMILES	Sa RN4220 lethal	Sa ugtP lethal	PrPC surface inh	PfHsp40 rescue	DUSP3 inh	PrPC confirm	LD9 tox
CC(C)c1oc(=O)cc2c1[C@@H](O)[C@H]1OC(=O)[C@@]3(C)CC[C@@H](O)[C@@]2(C)C13 (stereo not given in full)	x	x	62	n	n	52	13
Cc1cc(C(=O)NN=Cc2cc(Br)cc([N+](=O)[O-])c2O)c2ccccc2n1	n	n	x	x	x	x	x
Cn1cc(Cl)c(-c2n[nH]c(=S)n2-c2ccccc2)n1	n	n	29	n	n	45	n
CC(CC(=O)Nc1cc(C)ccn1)=NNC(=O)c1cccc(C)c1	n	n	x	x	x	x	x
N#CNC(=Nc1cccc(F)c1)SCc1ccccc1	n	n	30.8	n	n	n	n
CCOC(=O)C(CC)Sc1cc(C)nc2ccc(OC)cc12 (stereo not given)	n	n	32	n	n	60	n
CC(C)c1oc(=O)cc2c1[C@@H](O)[C@H]1OC(=O)[C@@]3(C)C[C@@H](O)[C@@H](O)[C@@]2(C)C13 (stereo not given in full)	x	x	64	n	n	58	11
CC(=O)NC(=S)Nc1ccc(NC(=O)COc2ccc(Cl)cc2)cc1	n	n	41	n	n	n	n
CC1CCCCC1Nc1nc2ccc(Cl)cc2n2cnnc12 (stereo not given)	n	n	34	27	n	n	n
CCCn1c(N=Cc2ccccc2O)nc2ccccc21	n	n	x	x	x	x	x
COC(=O)C1=CO[C@@H](C)[C@H]2CN3CCc4c([nH]c5ccccc45)[C@@H]3C[C@H]12	x	x	25	n	x	n	n
COC(=O)C1=C(c2ccc(-c3ccccc3)c(F)c2)CC2CCC1N2C(=O)NCCc1ccccc1 (stereo not given)	n	n	x	x	x	x	x
COc1cc2c(c3ccccc13)CCCC2=O	x	x	n	n	x	x	x
COCCCNC(=S)N1CCCN(c2nc3cc(C)c(C)cc3cc2C#N)CC1	n	n	n	n	n	x	x
CCOC(=O)c1c(N)sc(C(O)(C(F)(F)F)C(F)(F)F)c1-c1ccc(F)cc1	n	n	n	n	n	x	x
COc1ccc(-c2csc(COC(=O)C(C)(C)C)n2)cc1	n	n	n	n	n	x	x
O=C(Cc1ccc(-n2c(=O)c3ccccc3n(Cc3ccccc3F)c2=O)cc1)NCC1CCCO1 (stereo not given)	n	n	67.4	n	n	n	n
O=[N+]([O-])c1c(Nc2cccc(O)c2)cc(Cl)c2nonc12	x	x	85	n	n	92	98
CC(=NNC(=O)c1ccoc1C)c1cccc(NC(=O)C2CC2)c1	n	n	x	x	x	x	x
NC(=O)CSc1nc(-c2ccccc2)nc2ccccc12	n	n	69.6	n	x	72.0	n
O=c1[nH]c2cc3c(cc2cc1CN(CC1CCCO1)S(=O)(=O)c1ccccc1)OCCO3 (stereo not given)	n	n	54.6	n	n	n	n
Oc1ccc(CN2CCc3ccccc3C2)c2cccnc12	n	n	27.4	n	n	34.6	28.1
COc1cccc(N2CCN(Cc3nc4scc(-c5ccccc5)c4c(=O)[nH]3)CC2)c1	n	n	n	n	n	x	x
Fc1ccc(-n2nnnc2-c2cnc(-c3cccs3)nc2C(F)(F)F)cc1	n	n	53	n	n	48	40
CC1OC2CC(=O)OC2C2=C1C(=O)c1c(O)cccc1C2=O (stereo not given)	x	x	81	x	x	93	99
SMILES	Sa RN4220 lethal	Sa ugtP lethal	PrPC surface inh	PfHsp40 rescue	DUSP3 inh	PrPC confirm	LD9 tox
COc1ccccc1Cn1c(=S)[nH]c2ccccc2c1=O	n	n	62	n	n	90	n
Cc1cc(C)cc(OCC(=O)N/N=C/c2ccc([N+](=O)[O-])o2)c1	x	x	n	n	n	x	x
C=CCNC(=S)NN=Cc1ccc(C(F)(F)F)cc1	n	n	x	x	x	x	x
Cc1sc2ncnc(SCC(=O)N3CCCC3=O)c2c1C	n	n	27	n	n	40	n
O=C1[C@H]2[C@@H](c3ccccc3)N[C@]3(CCCN(Cc4ccc(Cl)cc4)C3=O)[C@H]2C(=O)N1Cc1ccccc1	x	x	27.5	x	x	n	n
Cc1cccc(N2CCN(C(=O)c3cc(S(=O)(=O)N4CCCC4)cn3C)CC2)c1C	n	n	24	n	n	n	n
COC(=O)c1nc(N)sc1-c1ccccc1	n	n	n	n	n	x	x
CC(=O)c1ccc(Nc2nc(C(N)C3CCCCC3)cs2)cc1 (stereo not given)	x	x	29	x	x	39	n
COC(=O)C1=CC(=O)C=C(OC)[C@@]12Oc1cc(C)cc(OC)c1C2=O	x	x	59	x	x	n	98
CC(C)NC(=S)n1cc(C(=O)c2cc(Cl)cc(Cl)c2O)cn1	n	n	41	n	n	n	n
O=C(Nc1nc(-c2cccs2)c(C(=O)C(F)(F)F)s1)c1ccco1	n	n	n	n	n	x	x
Cc1nn(-c2ccccc2)c(Cl)c1C1C(C#N)=C(N)Oc2c1c(=O)oc1ccccc21 (stereo not given)	n	n	36	n	n	n	n
Cc1cc(C)cc(N(C(=O)CNC(=O)c2cccs2)C(C(=O)NC2CCCC2)c2cccnc2)c1 (stereo not given)	n	n	n	n	n	x	x
CC=C1COC(C(=O)NCCN2CCCC2)(C(F)(F)F)C=C1C=C1CCCCC1 (stereo not given)	n	n	x	x	x	x	x
COc1ccc(-c2cc(NCCc3ccncc3)n3ncnc3n2)cc1	n	n	106	n	n	n	n
OC(COc1ccc2ccccc2c1Br)Cn1cnc(-c2ccccc2)c1 (stereo not given)	n	n	65	n	n	84	n
C=CS(=O)(=O)N(Cc1ccccc1Br)C(CO)Cc1ccccc1 (stereo not given)	n	n	x	x	x	x	x
O=c1[nH]c(CN2CCN(c3ccc(O)cc3)CC2)nc2scc(-c3ccc(Cl)cc3)c12	n	n	26	n	n	39	13
CCCc1noc2c1/C(=N\O)CC(c1ccccc1)C2 (stereo not given)	x	x	24	n	n	n	n
Oc1ccc(-c2nnc(-c3ccccc3)c(-c3ccccc3)n2)cc1	n	n	x	x	n	x	x
Clc1ccc(-c2nc3ccc(Br)cn3c2Cc2cccc(Cl)c2)cc1	x	x	29.7	x	x	53.0	n
Cn1c(SCc2ccc(Cl)cc2)nnc1-c1ccc2nonc2c1	n	n	70	n	n	n	n
CCCCC1CNCCN1CCc1cccc2ccccc12 (stereo not given)	n	n	x	x	x	x	x
O=c1cc(-c2ccccc2Cl)oc2cc(O)cc(O)c12	n	n	n	n	n	x	x
Cc1nn(C)c(C(=O)Sc2ccccc2)c1[N+](=O)[O-]	n	n	n	n	n	x	x
O=C(NC(Cc1ccccc1)C(=O)OCc1ccccc1)c1nc[nH]c1C(=O)N1CCc2ccccc2C1 (stereo not given)	n	n	x	x	x	x	x
